# Source: paper PMC11062922 (Nature Chemical Biology, 2023)
# Read-outs that look alike come from different tables or passages of the source.
# What was measured:
# Parameters in all cases: species or system human, MV4-11 + K-562 + COLO205 + SK-N-BE2 + OVCAR-8
# ACVR1B = conditions: read-out: apparent Kd, n = 1
# ACVR1 = conditions: read-out: apparent Kd; compound concentrations: 100 nM and 1000 nM (sheet 'Samples'), CATDS: 4.9335047128928999E-2; n = 1
# CSNK1A1 = conditions: read-out: apparent Kd, n = 1
# CSNK1D = conditions: read-out: apparent Kd, n = 1
# CSNK1E = conditions: read-out: apparent Kd, n = 1
# DDR1 = conditions: read-out: apparent Kd, compound concentrations: 100 nM and 1000 nM (sheet 'Samples'), n = 1
# DDR2 = conditions: read-out: apparent Kd, compound concentrations: 100 nM and 1000 nM (sheet 'Samples'), n = 1
# GAK = conditions: read-out: apparent Kd, n = 1
# MAPK10 = conditions: read-out: apparent Kd, compound concentrations: 100 nM and 1000 nM (sheet 'Samples'), n = 1
# MAPK11 = conditions: read-out: apparent Kd, compound concentrations: 100 nM and 1000 nM (sheet 'Samples'), n = 1
# MAPK14 = conditions: read-out: apparent Kd, compound concentrations: 100 nM and 1000 nM (sheet 'Samples'), n = 1
# MAPK9 = conditions: read-out: apparent Kd, compound concentrations: 100 nM and 1000 nM (sheet 'Samples'), n = 1
# MAPKAPK2 = conditions: read-out: apparent Kd, n = 1
# PRKD2 = conditions: read-out: apparent Kd, n = 1
# RIPK2 = conditions: read-out: apparent Kd; compound concentrations: 100 nM and 1000 nM (sheet 'Samples'), CATDS: 5.3537616523073803E-2; n = 1
# TGFBR1 = conditions: read-out: apparent Kd, n = 1
# CSNK2A1;CSNK2A3 = conditions: read-out: apparent Kd; compound concentrations:100 nM and 1000 nM (sheet 'Samples'); n = 1
# CSNK2A2 = conditions: read-out: apparent Kd; compound concentrations:100 nM and 1000 nM (sheet 'Samples'); n = 1
# PRKD3 = conditions: read-out: apparent Kd; compound concentrations:100 nM and 1000 nM (sheet 'Samples'); n = 1
# MAPK8 = conditions: read-out: apparent Kd; compound concentrations: 100 nM and 1000 nM (sheet 'Samples'), CATDS: 5.2366017866035799E-2; n = 1
# NLK = conditions: read-out: apparent Kd; compound concentrations: 100 nM and 1000 nM (sheet 'Samples'), CATDS: 5.1907933882023798E-2; n = 1
# RIPK3 = conditions: read-out: apparent Kd; compound concentrations: 100 nM and 1000 nM (sheet 'Samples'), CATDS: 4.0216087331075998E-2; n = 1
# SIK3 = conditions: read-out: apparent Kd; compound concentrations: 100 nM and 1000 nM (sheet 'Samples'), CATDS: 4.1962261561680501E-2; n = 1
# ACVR2B = conditions: read-out: apparent Kd; compound concentrations:100 nM and 1000 nM (sheet 'Samples'); n = 1
# TGFBR2 = conditions: read-out: apparent Kd; compound concentrations:100 nM and 1000 nM (sheet 'Samples'); n = 1
# TNIK = conditions: read-out: apparent Kd; compound concentrations:100 nM and 1000 nM (sheet 'Samples'); n = 1
# [1] = compound concentrations:100 nM and 1000 nM (sheet 'Samples')
compound,measurement,setting,value
CN1CCN(CCCNc2nccc(-c3c(-c4ccc(F)cc4)nn4cc(C(N)=O)ccc34)n2)CC1 [GW622475X],potency estimated from few doses,"ACVR1B; compound concentrations: 100 nM and 1000 nM (sheet 'Samples'), CATDS: 0.21340745676279499",16.5 nM
same,potency estimated from few doses,ACVR1,488 nM
same,potency estimated from few doses,"CSNK1A1; compound concentrations: 100 nM and 1000 nM (sheet 'Samples'), CATDS: 5.98915782601789E-2",252 nM
same,potency estimated from few doses,"CSNK1D; compound concentrations: 100 nM and 1000 nM (sheet 'Samples'), CATDS: 0.221506901273927",15.6 nM
same,potency estimated from few doses,"CSNK1E; compound concentrations: 100 nM and 1000 nM (sheet 'Samples'), CATDS: 9.6112931202447002E-2",72.3 nM
same,potency estimated from few doses,DDR1; CATDS: 4.72879881828875E-2,576 nM
same,potency estimated from few doses,DDR2; CATDS: 3.7607039392505398E-2,1900 nM
same,potency estimated from few doses,"GAK; compound concentrations: 100 nM and 1000 nM (sheet 'Samples'), CATDS: 4.4963876201462499E-2",712 nM
same,potency estimated from few doses,MAPK10; CATDS: 4.8287227118758103E-2,530 nM
same,potency estimated from few doses,MAPK11; CATDS: 4.7431075480448899E-2,569 nM
same,potency estimated from few doses,MAPK14; CATDS: 0.132847798162957,36.9 nM
same,potency estimated from few doses,MAPK9; CATDS: 6.4628535375358898E-2,200 nM
same,potency estimated from few doses,"MAPKAPK2; compound concentrations: 100 nM and 1000 nM (sheet 'Samples'), CATDS: 0.150637698751246",29.3 nM
same,potency estimated from few doses,"PRKD2; compound concentrations: 100 nM and 1000 nM (sheet 'Samples'), CATDS: 3.69212062314868E-2",2180 nM
same,potency estimated from few doses,RIPK2,363 nM
same,potency estimated from few doses,"TGFBR1; compound concentrations: 100 nM and 1000 nM (sheet 'Samples'), CATDS: 8.1591289102362505E-2",107 nM
Cc1cccc(-c2nc(Nc3ccc4[nH]ncc4c3)c3ccccc3n2)n1 [GW857175X],potency estimated from few doses,ACVR1B; [1],89 nM
same,potency estimated from few doses,CSNK2A1;CSNK2A3,4.12 nM
same,potency estimated from few doses,CSNK2A2,3.3 nM
same,potency estimated from few doses,PRKD2; [1],8.89 nM
same,potency estimated from few doses,PRKD3,35.5 nM
NC(=O)c1ccc2c(-c3ccnc(NCCCO)n3)c(-c3ccc(F)cc3)nn2c1 [GW581744X],potency estimated from few doses,"ACVR1B; compound concentrations: 100 nM and 1000 nM (sheet 'Samples'), CATDS: 5.1726105609422098E-2",678 nM
same,potency estimated from few doses,"CSNK1A1; compound concentrations: 100 nM and 1000 nM (sheet 'Samples'), CATDS: 4.4417171665787201E-2",1210 nM
same,potency estimated from few doses,"CSNK1D; compound concentrations: 100 nM and 1000 nM (sheet 'Samples'), CATDS: 0.12647868619351901",70.3 nM
same,potency estimated from few doses,"CSNK1E; compound concentrations: 100 nM and 1000 nM (sheet 'Samples'), CATDS: 7.8439067124282905E-2",202 nM
same,potency estimated from few doses,DDR1; CATDS: 4.5461807893970897E-2,1100 nM
same,potency estimated from few doses,DDR2; CATDS: 4.1041053531745197E-2,1740 nM
same,potency estimated from few doses,"GAK; compound concentrations: 100 nM and 1000 nM (sheet 'Samples'), CATDS: 5.7317399451807E-2",485 nM
same,potency estimated from few doses,MAPK10; CATDS: 0.179195319148265,38 nM
same,potency estimated from few doses,MAPK11; CATDS: 5.6945469434317497E-2,495 nM
same,potency estimated from few doses,MAPK14; CATDS: 0.23382543991059199,25.3 nM
same,potency estimated from few doses,MAPK8,651 nM
same,potency estimated from few doses,MAPK9; CATDS: 0.113637290114738,86.9 nM
same,potency estimated from few doses,"MAPKAPK2; compound concentrations: 100 nM and 1000 nM (sheet 'Samples'), CATDS: 0.15591620581864199",48 nM
same,potency estimated from few doses,NLK,670 nM
same,potency estimated from few doses,RIPK3,1940 nM
same,potency estimated from few doses,SIK3,1560 nM
c1ccc(-c2n[nH]cc2-c2ccnc3ccccc23)nc1 [GW271431X],potency estimated from few doses,ACVR1B; [1],18.8 nM
same,potency estimated from few doses,ACVR2B,555 nM
same,potency estimated from few doses,CSNK1A1; [1],628 nM
same,potency estimated from few doses,CSNK1D; [1],398 nM
same,potency estimated from few doses,CSNK1E; [1],712 nM
same,potency estimated from few doses,GAK; [1],465 nM
same,potency estimated from few doses,MAPKAPK2; [1],1680 nM
same,potency estimated from few doses,PRKD2; [1],1430 nM
same,potency estimated from few doses,TGFBR1; [1],9.71 nM
same,potency estimated from few doses,TGFBR2,113 nM
same,potency estimated from few doses,TNIK,1380 nM
